This is a sample that favours compounds with a hit; in the whole collection about 1.2% have one here.
GLA inh pH 4.5: alpha-galactosidase A (human) inhibition, pH 4.5; P06280; purified enzyme, 4-MU-alpha-Gal fluorescence, pH 4.5; activity change, negative = inhibition, % at 105 µM; 230,000 tested, under 10 active; AID 1467
HttQ103 aggreg: mutant huntingtin aggregation inhibition; PC12 HttQ103-GFP aggregates, Acumen cytometry, 40 h; actives 1.1% (n = 220,000); AID 1688; Potency, µM (top dose mostly 46.1 µM), usual class: inhibitors; also: nearly all actives have a fitted effect of over 60% in size
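Inducible Q103 Huntingtin exon 1–GFP PC12 line, 1500 cells/well in phenol red free DMEM with 5% equine and 5% calf serum. Tebufenozide 100 nM induced expression; compounds titrated; aggregates quantified by cytometry.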
HTT cytoprotect: cytoprotection in Huntington HTT-Q103 PC12 cell model; PC12 HTT-Q103 induced, cytoprotection, ATP luminescence, 40 h; Potency, µM (top dose mostly 56.4 µM), most hits filed as activators; actives 0.14% (n = 230,000); AID 1471; also: nearly all actives have a fitted effect of over 45% in size
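Cells were plated at 1500 per well in phenol red-free DMEM with 5% equine and 5% calf serum. Tebufenozide (100 nM final) and compounds were added, then ATPlite reagent, and luminescence was read.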
GLA spleen mod: inhibits or activates alpha-galactosidase in human spleen homogenate. P06280. human spleen homogenate, 4MU-alpha-Gal fluorescence, 40 min. Potency, µM (highest dose often 80 µM), usual class: inhibitors. actives 0.008% (n = 240,000). AID 2107
Target sequence (P06280 32-429 limits assumed): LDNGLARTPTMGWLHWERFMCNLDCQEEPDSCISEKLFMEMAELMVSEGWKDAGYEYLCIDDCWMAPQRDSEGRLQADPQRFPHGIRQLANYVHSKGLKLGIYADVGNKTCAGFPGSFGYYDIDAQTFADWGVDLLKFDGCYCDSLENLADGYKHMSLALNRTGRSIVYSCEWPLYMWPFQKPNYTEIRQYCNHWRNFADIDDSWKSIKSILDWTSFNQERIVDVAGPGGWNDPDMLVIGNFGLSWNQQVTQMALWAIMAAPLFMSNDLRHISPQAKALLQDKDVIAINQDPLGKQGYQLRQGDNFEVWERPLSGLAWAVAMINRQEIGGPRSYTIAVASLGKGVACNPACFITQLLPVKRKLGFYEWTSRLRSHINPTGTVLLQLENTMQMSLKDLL
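Human spleen homogenate (1 ug) as enzyme source, 4-methylumbelliferyl-alpha-D-galactopyranoside 1 mM final, citrate/phosphate pH 5.0 with 0.01% Tween-20. Compounds 40 min at 37C, NaOH/glycine stop; fluorescence Ex 365/Em 440, Hill-fit AC50.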
Hits are given with their value; i = inactive; ? = inconclusive; nt = no result given; [ ] = dose if it differs, or a comment. Calls follow the shape of the dose curve; as a rule, active = well fitted curve in the direction sought with a large enough effect; inconclusive = small, poorly fitted or top-dose-only effect, or another doubt; inactive = no such curve, though single readings can be large; an effect the other way counts as inactive or inconclusive.

SMILES | GLA inh pH 4.5 | HttQ103 aggreg | HTT cytoprotect | GLA spleen mod
O=C(Oc1cc2oc(=O)cc(-c3ccccc3)c2cc1Cl)C1CCCCC1 | i | 7.08µM | i | i
Cc1ccc2nc(NC(=O)C3CCN(S(=O)(=O)c4cccs4)CC3)sc2c1 | i | i | 3.55µM | i
COc1cccc(Nc2nc(NCCO)c3ccccc3n2)c1 | i | 8.9µM | i | i
Cc1ccccc1S(=O)(=O)Cc1ccc(C(=O)N2CCN(c3cccc(C)c3C)CC2)o1 | i | 13µM | i[10 µM] | i
CCOC(=O)c1cnc(-n2nc(C)cc2C)nc1Nc1ccccc1OC | i | i | i | i
COc1cc(-c2nc(S(=O)(=O)c3ccc(C)cc3)c(N3CCOCC3)o2)cc(OC)c1OC | i | i | i[10 µM] | i
O=C1c2ccccc2C(=O)C1c1ccc(Cl)cc1 | nt | i | i | nt
NC(=O)c1sc2nc3c(c(-c4ccc(Cl)cc4)c2c1N)CCCC3 | i | i | ? | i
CC(C)c1[nH]nc2c1C(c1cccc(OC(=O)N3CCOCC3)c1)C(C#N)=C(N)O2 (configuration not stated) | i | 3.16µM | i | ?
Cc1ccc(-c2nnn(C(C)C(=O)N3c4ccccc4CCc4ccccc43)n2)cc1 (configuration not stated) | i | i | i[10 µM] | i
CC1CN(S(=O)(=O)c2ccc(C(=O)Nc3nnc(-c4ccc5c(c4)CCCC5)o3)cc2)CC(C)O1 (configuration not stated) | i | 3.5µM | i | i
c1ccc2c(c1)OCC(c1csc3ncnc(N4CCOCC4)c13)O2 (configuration not stated) | i | 12.6µM | i | i
CCCCCCOc1ccc(C(=O)n2cnc(N)n2)cc1 | i | nt | 12.6µM | i
COc1cccc(CC(=O)n2nc(N)c3cc4ccc(OC)cc4nc32)c1 | i | i | ? | i
O=C(N/N=C/c1cn(-c2ccccc2)nc1-c1ccccc1)c1ccco1 | i | i | i[10 µM] | i
CCn1c(NC(C)=O)nc2ccccc21 | i | i | i[1.9 µM] | i
Cc1ccc(S(=O)(=O)N2CCN(c3ccnc4cc(Cl)ccc34)CC2)cc1C | ? | ? | i | i
CN(C)c1nc(-c2cccnc2)nc2ccccc12 | nt | nt | i | 28.2µM
CC(C)=C1CCC(C)CC1=O (configuration not stated) | nt | nt | i | i
Cc1cccn2c(=O)c3cc(C(=O)NCc4ccco4)c(=N)n(CCOCCO)c3nc12 | i | 2.8µM | i | i
O[N+]1=CC=CCC1=S.On1ccccc1=S.[Zn] | i | nt | i | i
CN(C)c1ccc(NS(=O)(=O)c2cc(Cl)ccc2Cl)cc1 | i | ? | 0.794µM | i
CO[C@@H]1COC(=O)[C@H](COCc2ccccc2)NC(=O)C/C=C\[C@@H](C)[C@H](OC)COC(=O)[C@H](COCc2ccccc2)NC(=O)C/C=C\[C@H]1C | nt | nt | i[10 µM] | i[17.5 µM]
CCCCN1C(=O)/C(=C/C=C2\Oc3ccccc3N2CC)SC1=S | i | ? | i[10 µM] | i
C/C=C\C1=C(CO)C(=O)[C@@H]2OC2C1=O (some centres not stated) | nt | nt | i[10 µM] | i[17.5 µM]
SMILES | GLA inh pH 4.5 | HttQ103 aggreg | HTT cytoprotect | GLA spleen mod
COC(=O)[C@@]1(Cc2ccc(F)cc2)[C@@H]2C(=CC(=O)[C@H]2CC(=O)C(=O)N(C)C)CN1C(=O)c1ccccc1 | i | nt | 3.98µM | i
CC(=O)c1cc2c(cc1NS(=O)(=O)c1ccccc1)OCO2 | i | i[9.22 µM] | i | i
CC(=O)Nc1cc(OC(C)=O)c2nonc2c1OC(C)=O | i | 7.08µM | i | i
O=C1OC2C[C@H]1[C@@H]1C(=O)N(Cc3ccccc3)CCC1C2I (some centres not stated) | i | nt | i | i
O=S(Cc1ccc(Br)cc1)Cc1nnc(SCc2c(Cl)cccc2Cl)n1-c1ccccc1 (configuration not stated) | i | 22µM | ? | i
Cc1ccc(NC(=S)NNc2ncc(C(F)(F)F)cc2Cl)cc1 | i | i | i[10 µM] | i
CC[C@H](C)[C@H](NC(=O)[C@H](Cc1ccccc1)NC(=O)[C@H](CC(C)C)NC(=O)[C@H](CCSC)NC(=O)[C@H](CCC(=O)O)NC(=O)[C@H](CCC(=O)O)NC(=O)[C@H](CC(=O)O)NC(=O)[C@H](CO)NC(=O)[C@@H]1CCCN1C(=O)[C@H](CCCCN)NC(=O)[C@@H](N)[C@@H](C)O)C(=O)N[C@@H](Cc1ccc(O)cc1)C(=O)NCC(=O)N[C@@H](Cc1cnc[nH]1)C(=O)N[C@@H](Cc1ccc(O)cc1)C(=O)N[C@@H](CCCCN)C(=O)N[C@@H](CCC(N)=O)C(=O)N[C@@H](C)C(=O)N[C@H](C(=O)N[C@H](C(=O)NCC(=O)N[C@@H](CC(=O)O)C(=O)N[C@H](C(=O)N[C@@H](CC(N)=O)C(=O)N[C@H](C(=O)N[C@@H](CCC(=O)O)C(=O)N[C@@H](CCCNC(=N)N)C(=O)N1CCC[C@H]1C(=O)NCC(=O)N[C@@H](CCSC)C(=O)N[C@@H](CC(C)C)C(=O)N[C@@H](CC(=O)O)C(=O)N[C@@H](Cc1ccccc1)C(=O)N[C@H](C(=O)O)[C@@H](C)O)[C@@H](C)O)[C@@H](C)CC)C(C)C)[C@@H](C)O | nt | nt | nt | i
COc1ccccc1C(=O)Nc1nnc(-c2ccc3c(c2)CCCC3)o1 | i | 20µM | i | i
COc1ccc([C@@H]2CC(=O)c3c(O)cc(O[C@@H]4O[C@H](CO[C@@H]5O[C@@H](C)[C@H](O)[C@@H](O)[C@H]5O)[C@@H](O)[C@H](O)[C@H]4O)cc3O2)cc1 | nt | nt | nt | i
Cc1cccc(NC(=O)CSc2nnc(-c3ccccc3C)o2)c1 | i | 0.0028µM | nt | i
Cc1onc(-c2ccccc2Cl)c1C(=O)N(C)C1CCCCC1 | i | 14µM | i | i
CC1=C(c2ccc(NN=C(C#N)C#N)cc2)NNC(=O)C1 | nt | 12.6µM | i | nt
COc1ccc(OC)c(Nc2cc(C)nc3ccccc23)c1 | i | i | i[10 µM] | i
N#C/C(=N\Nc1cccc(Cl)c1)C(=O)c1ccccc1 | i | 3.5µM | i | i
O=C(O)COc1nn(Cc2ccccc2)c2ccccc12 | nt | i | i | nt
COCCn1c(=N)c(C(=O)NCc2ccco2)cc2c(=O)n3cc(C)ccc3nc21 | i | i[9.22 µM] | i[10 µM] | i
CC(C)CN1C(=S)SC(C)(C)C1n1oc(=O)n(-c2ccc(Cl)cc2)c1=O (configuration not stated) | i | 25µM | i | i
O=C1C(Cl)=C(Nc2ccccc2)C(=O)c2ccccc21 | i | 13µM | i[10 µM] | i
CCCCN(CCCC)C(=S)N/N=C/c1c(C)[nH]n(-c2ccccc2)c1=O | i | 11µM | i | i
CC(NC(=O)c1cccnc1)C(c1cccs1)N1CCN(c2ccccc2F)CC1 (configuration not stated) | i | i[9.22 µM] | i[10 µM] | i
CC(C)CN1C(=S)SC(C)(C)C1n1oc(=O)n(-c2ccccc2)c1=O (configuration not stated) | i | i | i[10 µM] | i
CCOc1ccc(S(=O)(=O)n2cnc3cc(C)c(C)cc32)cc1 | i | 11.2µM | i[10 µM] | i
COc1ccc(C(=O)C(CN2CCOCC2)c2ccccc2)cc1F (configuration not stated) | i | nt | 3.2µM | i
CCOC(=O)CCN1C(=O)[C@H]2[C@H]3[C@H](O)[C@H](O)C/C(=N/NC(=O)OCC)[C@H]3CC[C@@H]2C1=O | nt | nt | i[10 µM] | i[17.5 µM]
COc1cccc2[nH]c3c(N4CCc5ccccc5C4)ncnc3c12 | i | i[9.22 µM] | i[10 µM] | i
SMILES | GLA inh pH 4.5 | HttQ103 aggreg | HTT cytoprotect | GLA spleen mod
CN1Cc2cc(C(=O)c3ccccc3O)cnc2NC1=O | i | i | i | i
COc1ccccc1C1=NNC(=Nc2cccc(S(=O)(=O)N(C)C)c2)SC1 | i | 11.2µM | ? | i
O=C(NC1CCCCCCC1)c1cc(COc2ccc3ncccc3c2)on1 | i | 3.2µM | i | i
CC[C@H](C)[C@H](NC(=O)CNC(=O)[C@@H](NC(=O)[C@@H](NC(=O)[C@H](Cc1ccc(O)cc1)NC(=O)[C@H](CC(C)C)NC(=O)[C@H](C)NC(=O)[C@H](CCC(N)=O)NC(=O)CNC(=O)[C@@H]1CCCN1C(=O)CNC(=O)[C@H](Cc1ccccc1)NC(=O)[C@H](Cc1cnc[nH]1)NC(=O)[C@@H](NC(=O)CNC(=O)[C@H](CCCNC(=N)N)NC(=O)[C@H](CCCNC(=N)N)NC(=O)[C@@H](NC(=O)[C@H](CC(N)=O)NC(=O)[C@@H](N)CS)[C@@H](C)O)[C@@H](C)CC)[C@@H](C)O)[C@@H](C)O)C(=O)O | nt | nt | nt | i
Cc1[nH]nc2ncc(C(=O)c3ccccc3O)cc12 | i | 6.3µM | 20µM | i
CCOc1ccc(OCC)c(NC(=O)c2ccc(CNc3c(N4CCOCC4)c(=O)c3=O)cc2)c1 | i | ? | 3.2µM | i
Cc1sc2ncn(CCC(=O)O)c(=O)c2c1C | i | i[9.22 µM] | i | i
CCOC(=O)c1nnc(-c2ccc(C)cc2)nc1Oc1ccccc1Cl | i | 22.4µM | nt | i

Screening data as filed in PubChem.
